# High-throughput results (PubChem)
# Sampled rows, rich in hits. Any-hit rate of the full collection: about 2.9%.
# D3 ag: D3 dopamine receptor (human) agonism; P35462; D3R DiscoveRx beta-arrestin cells, luminescence, 90 min; max activation, %; hit rate 0.58% among 410,000; AID 652048; in the data active means max activation above about 30%; further: 0% is about no effect
#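 Agonist mode: compounds and dopamine controls were applied to plated cells for 90 min at 37 degrees C after an overnight attachment at 1500 cells/well. Luminescent read-out followed 30 - 60 minutes at room temperature with DiscoveRx detection reagent.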
# DRD3 antagonist: blocks the human D3 dopamine receptor; P35462; D3R cells, DiscoveRx beta-arrestin luminescence, antagonist mode; stronger effect = lower value; max response, negative = inhibition, %; hit rate 2.5% among 360,000; AID 652054; in the data active means max response below about -50%; inconclusive means no clear call, values can overlap the other calls; further: on the % scale 0 is the no-effect control and ±100 the full control effect
#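 Cells plated overnight at 1500 cells/well, then exposed to library compounds with dopamine controls for 90 minutes at 37 degrees C. DiscoveRx reagent added for 30–60 minutes at room temperature; luminescence read, quantitative HTS format.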
# B2AR arrestin: agonists driving beta-arrestin recruitment to human beta2-adrenergic receptor. P07550. beta-arrestin recruitment to beta2AR, cell-based reporter. Potency, µM (highest dose often 46.1 µM), for the others: top-dose activation, actives largely listed as activators. hit rate 0.02% among 330,000. AID 492947;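 further: potency means the concentration at half of the fitted maximal effect; 0% = DMSO controls and full agonism = EC100 isoproterenol or metaproterenol; nearly all actives have a fitted effect of over 65% in size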
# Target sequence (P07550 whole entry, looked up): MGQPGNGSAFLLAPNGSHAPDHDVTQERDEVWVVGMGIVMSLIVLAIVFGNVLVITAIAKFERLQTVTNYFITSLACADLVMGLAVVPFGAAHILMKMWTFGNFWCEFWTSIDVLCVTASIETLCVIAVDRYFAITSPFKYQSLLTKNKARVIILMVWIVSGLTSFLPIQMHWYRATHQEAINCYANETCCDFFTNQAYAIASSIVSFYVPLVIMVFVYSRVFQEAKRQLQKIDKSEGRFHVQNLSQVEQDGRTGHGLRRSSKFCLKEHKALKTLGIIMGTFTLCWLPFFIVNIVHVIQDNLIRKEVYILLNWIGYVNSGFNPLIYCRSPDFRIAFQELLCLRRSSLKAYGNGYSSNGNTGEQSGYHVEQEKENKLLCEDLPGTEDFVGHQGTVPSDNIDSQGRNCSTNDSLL
# a7 integrin act: integrin-mediated muscular dystrophy alleviation activation; alpha7betagal myoblasts, beta-gal FDG fluorescence, 48 h; Potency, µM (highest dose often 38.3 µM), inactives show at the top dose activation, hits mostly activators; hit rate 0.064% among 350,000;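 further: potency means the concentration at half of the fitted maximal effect; 100% = response of the positive control SU9516; nearly all actives have a fitted effect of over 60% in size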
#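 alpha7betagal+/- myoblasts (passage 13, 250/well) treated 48 h at 37C with compounds at 1:260 dilution of DMSO stock. Lysed, then beta-galactosidase activity read as FDG fluorescence (ex 480/em 540) after 30 min, with pre-read for autofluorescence.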
# IDH1 R132H inh: human IDH1 R132H inhibition; IDH1-R132H enzyme, NADPH consumption, diaphorase/resazurin fluorescence; Potency, µM (top dose mostly 76.6 µM), without a hit: at the top dose activity change, negative = inhibition, most hits filed as inhibitors; hit rate 0.093% among 390,000; AID 602179; further: potency means the concentration at half of the fitted maximal effect; on the % scale 0 is the no-effect control and ±100 the full control effect; nearly all actives have a fitted effect of over 65% in size
#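 IDH1-R132H (0.5 ug/mL) preincubated 30 min with compound, then NADPH (0.016 mM) and alpha-KG (2 mM) added; 80 min at RT, pH 7.5. Remaining NADPH coupled via diaphorase/resazurin to fluorescence (540/590 nm); concentration-response curves normalized to no-enzyme control.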
# Active calls of the source: *; ? = inconclusive; / = not tested or not shown; ! = not confirmed by another sample; [ ] = dose if it differs, or a comment. Unless noted, the call rests on the fitted dose curve; in most records, active means well fitted curve in the direction sought with a large enough effect; inconclusive means small, poorly fitted or top-dose-only effect, or another doubt; inactive means no such curve, though single readings can be large; an effect the other way counts as inactive or inconclusive.
SMILES,D3 ag,DRD3 antagonist,B2AR arrestin,a7 integrin act,IDH1 R132H inh
CO[C@@H]1[C@@H](O[C@@H]2O[C@H](C)[C@@H](O[C@H]3C[C@@](C)(O)[C@@H](OC(=O)CC(C)C)[C@H](C)O3)[C@H](N(C)C)[C@H]2O)[C@@H](CC=O)C[C@@H](C)C(=O)/C=C/C2OC2C[C@@H](C)OC(=O)C[C@H]1OC(C)=O (some centres not stated),10,/,/,/,/
O=C(O)CSc1cc(NS(=O)(=O)c2cccc([N+](=O)[O-])c2)c2ccccc2c1O,-16,-51*,0%,-6%,8%
Cc1cc(N2CCN(c3ccccc3)CC2)nc(-n2nc(C)cc2C)n1,-25,-86*,0%,-22%,2%
COc1ccc(OC)c(-c2nc(C(=O)NC3CCN(Cc4ccccc4)CC3)cc3c2[nH]c2ccccc23)c1,-60,-125*,0%,-35%,-2%
O=c1[nH]c(=O)n([C@H]2C[C@H](O)[C@@H](CO)O2)cc1C(F)(F)F,90*!,24,0%,/,1%
CCOC(=O)CSCc1c(C#N)c2ccccc2n1C,0,-52*,0%,-1%,11%
COc1ccc(OCCN2CCN(C(=O)c3ccc(OC(F)F)c(OC)c3)CC2)cc1,123*,14,0%,-4%,0%
Cc1ccc(CN(C(=O)COc2cccc(Cl)c2)c2ccccn2)o1,2,/,/,/,-4%
COc1cccc(NC(=O)NCCCN2CCN(c3ccc(F)cc3)CC2)c1,-30,-56*,1%,-28%,5%
CCOc1ccc(C2C(C(=O)Nc3ccccc3)=C(C)Nc3nc(-c4ccccc4)nn32)cc1OC (configuration not stated),-10,/,/,/,-5%
CC(C(O)c1ccccc1)N(C)CCOC(c1ccccc1)c1ccccc1 (configuration not stated),-21,/,/,/,/
Cc1cc2c(c(=O)n1Cc1ccccc1)C1O[C@](CCCCN3C(=O)c4ccccc4C3=O)(Cc3cc(C#N)ccc31)O2,/,/,0%[9.22 µM],/,/
Cc1cc2oc(C(=O)N(Cc3ccc(N(C)C)cc3)Cc3ccco3)c(C)c2cc1Cl,-9,/,/,/,/
CCC(=O)N1CCc2cc(Br)cc(S(=O)(=O)CCC(=O)N3CCN(c4cccc(C(F)(F)F)c4)CC3)c21,-17,/,/,/,34%
Cc1nn(C(CC(=O)O)C(=O)O)c(C)c1Br (configuration not stated),42*,-22,0%,-23%,-3%
CCOC(=O)C1CCN(Cc2ccc(Cl)c(Cl)c2)CC1,-38,-85*,0%,0%,6%
Cc1nc2ccccc2c(=O)n1/N=C/c1ccc([N+](=O)[O-])o1,/,/,6%,/,/
O=C(Nc1ccccc1)C1=C[C@H](c2csc3ccccc23)C[C@H](OCc2ccc(CO)cc2)O1,36*,4,0%,-31%,-4%
Clc1ccc(CN2CCC(c3nc4ccc(Cl)cc4[nH]3)CC2)cc1,-8,-74*,0%,-55%,10%
Cc1ccc(C)c(S(=O)(=O)Nc2ccccc2C(=O)Nc2ccccc2N2CCOCC2)c1,-4,-57*,0%,21%,4%
Cc1cc(Nc2cccc([N+](=O)[O-])c2)n2c(nc3ccccc32)c1C#N,4,-93*,0%,-66%,4%
Cc1ccc(C)c(Cn2c(=O)n(CCCCC(=O)NCc3ccc4c(c3)OCO4)c(=O)c3ccccc32)c1,1,/,/,/,2%
COC(=O)c1ccc(-n2c(C)cc(C(=O)CSc3cccc[n+]3[O-])c2C)cc1,16,12,0%,-22%,-3%
Cc1cc(Br)cn2c(Cc3ccsc3)c(-c3ccco3)nc12,-15,-56*,/,/,/
CSc1nc(Nc2ccc(C)cc2C)cc(-c2ccccc2)n1,33*,/,/,/,-13%
SMILES,D3 ag,DRD3 antagonist,B2AR arrestin,a7 integrin act,IDH1 R132H inh
CCC(C)(C)n1nnnc1C(c1cc2cc3c(cc2[nH]c1=O)OCO3)N1CCCCC1 (configuration not stated),2,15,-1%,-3%,0%
COc1ccccc1NS(=O)(=O)c1cc([N+](=O)[O-])ccc1N/N=C/c1sc(N2CCOCC2)nc1-c1ccccc1,-16,-84*,0%,0%,-4%
CCN1CCCC1CNC(=O)c1cc(N)ccc1OC (configuration not stated),-16,-52*,/,-10%,-4%
O=C(O)c1ccc(NC(=O)c2cn(-c3ccccc3)nc2-c2ccc(F)cc2)cc1,7,2,0%,-19%,0%
Cc1ccc(NC(=O)COC(=O)c2nn(C)cc2Cl)cc1,0,-3,0%,-17%,-5%
C/C(=N\Nc1nnc(C)c(=O)[nH]1)C(=O)O,-42,-52*,0%,-26%,2%
COc1ccccc1NC(=S)NNC(=O)c1cc(C)n(C)n1,-4,-50*,0%,2%,-1%
CCCN1CCC(N2CCN(c3cccc(C(F)(F)F)c3)CC2)CC1,-27,?,0%,-34%,11%
S=C1NC[C@H](Cc2ccccc2)N1CC1CCN(CCCC2CCCC2)CC1,-43,-81*,/,-3%,-6%
c1ccc(CNc2nc(-c3ccccc3)nc3ccccc23)cc1,-13,24,-1%,18%,-6%
Fc1ccc(F)c(CN2CCN(c3ncccn3)CC2)c1,31*,12,0%,12%,7%
CCCC[C@@H]1CNCCN1CCc1cccc2ccccc12,-30,-53*,0%,-44%,-8%
CC(C)(C)NC[C@H](O)COc1nsnc1N1CCOCC1,-42,-54*!,/,/,3%
CC(NCC(O)COc1ccccc1)C1COc2ccccc2O1 (configuration not stated),-4,-85*,0%,13%,7%
O=C(O)c1c(Cl)c(Cl)c(Cl)c(Cl)c1-c1c2cc(I)c(=O)c(I)c-2oc2c(I)c(O)c(I)cc12,-26,/,/,/,/
Cc1nn(Cc2ccccc2)c(C)c1NC(=O)c1cc(-c2ccco2)on1,12,13,0%,-11%,4%
Cc1cc(C(=O)Nc2cccc3ccccc23)c(C)o1,-10,-27,-1%,7.9µM*,-4%
